Measurements published in paper PMC11062922 (Nature Chemical Biology, 2023).
Where two headings read alike, the source gives them in different places.

Experiments:
Set-up in all cases: species or system human, MV4-11 + K-562 + COLO205 + SK-N-BE2 + OVCAR-8
AURKA = conditions: read-out: apparent Kd, n = 1
CSNK1D = conditions: read-out: apparent Kd, n = 1
MAPK10 = conditions: read-out: apparent Kd, n = 1
MAPK9 = conditions: read-out: apparent Kd, compound concentrations: 100 nM and 1000 nM (sheet 'Samples'), n = 1
PRKACA = conditions: read-out: apparent Kd, n = 1
PRKACB = conditions: read-out: apparent Kd, n = 1
ATM = conditions: read-out: apparent Kd, n = 1
CAMKK2 = conditions: read-out: apparent Kd, n = 1
CHEK1 = conditions: read-out: apparent Kd, n = 1
EPHA4 = conditions: read-out: apparent Kd, n = 1
EPHA5 = conditions: read-out: apparent Kd, n = 1
EPHB2 = conditions: read-out: apparent Kd, n = 1
EPHB4 = conditions: read-out: apparent Kd, n = 1
PIP4K2C = conditions: read-out: apparent Kd; compound concentrations:100 nM and 1000 nM (sheet 'Samples'); n = 1
PRKAG2 = conditions: read-out: apparent Kd, n = 1
TNK1 = conditions: read-out: apparent Kd, n = 1
RPS6KA4 = conditions: read-out: apparent Kd, n = 1
[1] = compound concentrations:100 nM and 1000 nM (sheet 'Samples')

Cc1ccc(Nc2ccnc(Nc3ccc4c(c3)CS(=O)(=O)C4)n2)cc1O.Cl [GW579362A]
potency estimated from few doses (AURKA; compound concentrations: 100 nM and 1000 nM (sheet 'Samples'), CATDS: 4.77260985286359E-2): 393 nM

COc1cccc2c(-c3ccncc3)c(-c3ccc(F)cc3)nn12 [GW468513X]
potency estimated from few doses (CSNK1D; compound concentrations: 100 nM and 1000 nM (sheet 'Samples'), CATDS: 0.14597424406190301): 52 nM
potency estimated from few doses (MAPK10; compound concentrations: 100 nM and 1000 nM (sheet 'Samples'), CATDS: 5.7634861461912698E-2): 346 nM
potency estimated from few doses (MAPK9; CATDS: 6.8874136988771595E-2): 218 nM

Cl.ON=C1CCc2cc(-c3nc(C4CCNCC4)[nH]c3-c3ccncc3)ccc21 [SB-614067-R]
potency estimated from few doses (CSNK1D; [1]): 436 nM

CCn1c(-c2nonc2N)nc2c(C#CC(C)(C)O)nc(OCCN)cc21.CCn1c(-c2nonc2N)nc2c(C#CC(C)(C)O)nc(OCCN)cc21.Cl.Cl [GSK902056A]
potency estimated from few doses (PRKACA; [1]): 1200 nM
potency estimated from few doses (PRKACB; [1]): 1000 nM

Cc1ccc2c(-c3ccncc3)c(-c3ccc(F)cc3)nn2c1.Cl [GW461484A]
potency estimated from few doses (ATM; [1]): 262 nM
potency estimated from few doses (CAMKK2; [1]): 1180 nM
potency estimated from few doses (CHEK1; [1]): 1870 nM
potency estimated from few doses (CSNK1D; [1]): 125 nM
potency estimated from few doses (EPHA4; [1]): 550 nM
potency estimated from few doses (EPHA5; [1]): 429 nM
potency estimated from few doses (EPHB2; [1]): 341 nM
potency estimated from few doses (EPHB4; [1]): 275 nM
potency estimated from few doses (PIP4K2C): 1560 nM
potency estimated from few doses (PRKACA; [1]): 1900 nM
potency estimated from few doses (PRKAG2; [1]): 417 nM
potency estimated from few doses (TNK1; [1]): 280 nM

CCn1c(-c2nonc2N)nc2c(-c3ccccc3)ncc(OCCCN)c21.CCn1c(-c2nonc2N)nc2c(-c3ccccc3)ncc(OCCCN)c21.O=C(O)C(F)(F)F.O=C(O)C(F)(F)F [GSK260205A]
potency estimated from few doses (CSNK1D; compound concentrations: 100 nM and 1000 nM (sheet 'Samples'), CATDS: 4.20751700104477E-2): 469 nM
potency estimated from few doses (PRKACA; compound concentrations: 100 nM and 1000 nM (sheet 'Samples'), CATDS: 2.90938755589953E-2): 1480 nM
potency estimated from few doses (PRKACB; compound concentrations: 100 nM and 1000 nM (sheet 'Samples'), CATDS: 3.9372517693277299E-2): 557 nM

Fc1ccc(-c2c(-c3ccncc3)[nH]c3cccnc23)cc1 [RO1153853-000]
potency estimated from few doses (CSNK1D; compound concentrations: 100 nM and 1000 nM (sheet 'Samples'), CATDS: 0.18196610661617901): 99.4 nM
potency estimated from few doses (MAPK9; CATDS: 7.2614011783570201E-2): 541 nM

Cl.Cl.NCC(C(=O)Nc1cc(Br)c(-c2ccnc3[nH]ccc23)s1)c1ccccc1.NCC(C(=O)Nc1cc(Br)c(-c2ccnc3[nH]ccc23)s1)c1ccccc1 (stereo not shown) [GSK1269851A]
potency estimated from few doses (ATM; [1]): 275 nM
potency estimated from few doses (AURKA; [1]): 768 nM
potency estimated from few doses (CAMKK2; [1]): 1310 nM
potency estimated from few doses (CHEK1; [1]): 1700 nM
potency estimated from few doses (EPHA4; [1]): 510 nM
potency estimated from few doses (EPHA5; [1]): 74.9 nM
potency estimated from few doses (EPHB2; [1]): 94.9 nM
potency estimated from few doses (EPHB4; [1]): 54.6 nM
potency estimated from few doses (PIP4K2C): 1930 nM
potency estimated from few doses (PRKACB; [1]): 1920 nM
potency estimated from few doses (PRKAG2; [1]): 111 nM
potency estimated from few doses (TNK1; [1]): 62.7 nM

NCCNS(=O)(=O)c1ccc(-c2ccnc3[nH]ccc23)cc1 [GSK977617A]
potency estimated from few doses (ATM; [1]): 295 nM
potency estimated from few doses (CAMKK2; [1]): 1970 nM
potency estimated from few doses (CHEK1; [1]): 2250 nM
potency estimated from few doses (EPHA4; [1]): 287 nM
potency estimated from few doses (EPHA5; [1]): 267 nM
potency estimated from few doses (EPHB2; [1]): 189 nM
potency estimated from few doses (EPHB4; [1]): 171 nM
potency estimated from few doses (PRKACA; [1]): 361 nM
potency estimated from few doses (PRKACB; [1]): 571 nM
potency estimated from few doses (RPS6KA4; [1]): 588 nM
potency estimated from few doses (TNK1; [1]): 181 nM

Cc1cccc(-c2nc(Nc3ccncc3)c3sccc3n2)n1 [GW869641X]
potency estimated from few doses (CSNK1D; [1]): 185 nM
potency estimated from few doses (MAPK10; [1]): 1140 nM

Cc1cccc2c(-c3ccncn3)c(-c3ccc(F)cc3)nn12 [GW515532X]
potency estimated from few doses (CSNK1D; compound concentrations: 100 nM and 1000 nM (sheet 'Samples'), CATDS: 0.213897093745788): 1920 nM

Clc1cc(Cl)cc(Nc2ccnc(Nc3cc(Cl)cc(Cl)c3)n2)c1 [GSK175726A]
potency estimated from few doses (ATM; compound concentrations: 100 nM and 1000 nM (sheet 'Samples'), CATDS: 2.7134606068091E-2): 77.5 nM
potency estimated from few doses (AURKA; compound concentrations: 100 nM and 1000 nM (sheet 'Samples'), CATDS: 1.16998692507499E-2): 470 nM
potency estimated from few doses (CAMKK2; compound concentrations: 100 nM and 1000 nM (sheet 'Samples'), CATDS: 8.7749844490250094E-3): 1420 nM
potency estimated from few doses (CHEK1; compound concentrations: 100 nM and 1000 nM (sheet 'Samples'), CATDS: 9.2936135533363204E-3): 1080 nM
potency estimated from few doses (EPHA4; compound concentrations: 100 nM and 1000 nM (sheet 'Samples'), CATDS: 2.4571343446097599E-2): 91.5 nM
potency estimated from few doses (EPHA5; compound concentrations: 100 nM and 1000 nM (sheet 'Samples'), CATDS: 1.7966956970046102E-2): 164 nM
potency estimated from few doses (EPHB2; compound concentrations: 100 nM and 1000 nM (sheet 'Samples'), CATDS: 1.9895433949459099E-2): 134 nM
potency estimated from few doses (EPHB4; compound concentrations: 100 nM and 1000 nM (sheet 'Samples'), CATDS: 2.29851767560591E-2): 103 nM
potency estimated from few doses (PRKAG2; compound concentrations: 100 nM and 1000 nM (sheet 'Samples'), CATDS: 2.5465407694982199E-2): 86.1 nM
potency estimated from few doses (RPS6KA4; compound concentrations: 100 nM and 1000 nM (sheet 'Samples'), CATDS: 8.4689848583526291E-3): 1720 nM
potency estimated from few doses (TNK1; compound concentrations: 100 nM and 1000 nM (sheet 'Samples'), CATDS: 5.9656473094293803E-2): 24.9 nM
